A selection: hits, their analogues and other compounds. The true share with any hit is near 2.2%.
Ba/F3 V617F tox: loss of viability in JAK2V617F-driven Ba/F3 cells | Ba/F3 EpoR-JAK2V617F viability, ATP luminescence | inhibition, % at 5.6 µM | hit rate 1.1% among 220,000 | AID 1446;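 active = inhibition above the campaign mean plus 3 SD over all tested compounds, cut at about 24% in these data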;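 also: cytokine-independent growth of Ba/F3 cells driven by EpoR plus mutant JAK2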
KLF5 inhibitor: inhibitors of KLF5 expression | DLD-1 KLF5 promoter-luciferase reporter, luminescence | inhibition, % at 5 µM | hit rate 0.23% among 290,000;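 active = inhibition above a per-plate limit of that plate's mean compound inhibition plus 3 SD, cut at about 60% in these data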;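 also: higher means less KLF5 promoter-driven luciferase light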
aSyn UTR inh: MLPCN primary screen, SNCA 5' untranslated region; alpha-synuclein 5'UTR reporter, inhibitor activity; inhibition, % (tested at 7.5 µM); hit rate 0.82% among 300,000; in the data active = inhibition above about 60%; inconclusive = no clear call, values can overlap the other calls;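 also: H4 neuroglioblastoma cells stably carrying SNCA 5'UTR luciferase fusion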
APP transl inh: APP translation inhibition | hit rate 0.82% among 190,000 | inhibition, % at 2 µM | SH-SY5Y APP 5'UTR-luciferase reporter, luminescence | AID 1285;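 active = inhibition above a set limit, derived from the sample mean plus 3 SD, cut at about 45% in these data; inconclusive = one replicate passes the limit while the other fails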
BaF3 tox: reduces parental Ba/F3 cell viability, JAK2V617F counter-screen; CellTiter-Glo ATP luminescence; inhibition, % at 5.6 µM; hit rate 1.1% among 220,000;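 active = inhibition above a per-campaign cutoff, the mean inhibition of all tested compounds plus 3 SD, cut at about 27% in these data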
IEC-6 cytotox: IEC-6 cytotoxicity, counter-screen for KLF5 inhibitors. hit rate 0.78% among 290,000. AID 1825. inhibition, % at 5 µM. luminescence viability
IEC-6 cytotox cf: confirmation of cytotoxic compounds in rat IEC-6 intestinal epithelial cells; shares compounds with IEC-6 cytotox; IEC-6 rat intestinal epithelial viability, luminescence; inhibition, % at 5 µM; hit rate 63% among 1,900; AID 1907
A number is an active result; n = inactive; u = inconclusive; x = no result shown. Rule as the data show it, unless noted: active = inhibition above about 22%; inactive = the rest.

SMILES | Ba/F3 V617F tox | KLF5 inhibitor | aSyn UTR inh | APP transl inh | BaF3 tox | IEC-6 cytotox | IEC-6 cytotox cf
COc1cccc2sc(Nc3nnc(-c4cccs4)o3)nc12 | n | n | n | n | n | 69 | 59
COc1cc(C(=O)N/N=C/c2coc3ccccc3c2=O)cc(OC)c1OC | x | n | n | x | x | 70 | n
C=CCOc1c(Cl)cc(CNc2ccc(C)c(Cl)c2)cc1OC | 77 | n | 85 | 91 | 77 | 50 | 51
O=C(OC1CCCCC1)c1ccc(NC(=O)c2ccco2)cc1 | n | n | n | n | n | 32 | 23
COc1cc(OC)cc(C(=O)N2CC(=O)Nc3ccccc32)c1 | x | n | n | x | x | 74 | 56
O=C(Nc1nc(-c2ccccn2)cs1)Nc1ccc(F)cc1F | x | n | n | x | x | 50 | 47
COc1ccc(N2CCN(CCCn3c(=S)[nH]c4ccccc4c3=O)CC2)cc1 | x | n | n | x | x | 43 | n
COC(=O)c1ccc(CNC(=O)COC(=O)c2ccc(N(C)C)cc2)cc1 | n | n | n | n | n | n | x
Cc1cc(/C=N/NC(N)=S)c(O)c(/C=N/NC(N)=S)c1 | n | n | n | x | n | 90 | n
O=C1OCC2=C1C(c1ccc3c(c1)OCO3)Sc1ccccc1N2 (stereo not given) | n | n | n | n | n | n | x
Cn1c2ccccc2c(=O)c2ccc(C#Cc3ccc(N)cc3)cc21 | x | n | n | x | x | 36 | 33
CC(C)N(CCCNC(=O)C1CCN(C(=O)c2cc3sccc3n2C)CC1)Cc1ccccc1 | x | n | n | x | x | n | x
NNc1nc2cc3c(cc2s1)OCCO3 | x | n | n | x | x | n | x
COCCCNC(=O)c1c(N)n(-c2ccc3c(c2)OCO3)c2nc3ccccc3nc12 | n | n | n | n | n | n | x
COc1ccc(COC(=O)CCS(=O)(=O)c2ccc(C)cc2)cc1F | x | x | n | x | x | x | x
CCN(C(=O)CCN1C(=O)/C(=C/c2ccccc2)SC1=S)C1CCS(=O)(=O)C1 (stereo not given) | x | n | n | x | x | n | x
O=c1oc2ccccc2c(Nc2cccc3cccnc23)c1[N+](=O)[O-] | n | n | n | n | n | 61 | n
Oc1ccc(/C=N/N=C/c2ccc(O)c(O)c2)cc1O | x | n | n | x | x | n | x
Cc1cc(C)c(S(=O)(=O)N2CCCC(C(=O)NCc3cccnc3)C2)c(C)c1 (stereo not given) | x | n | n | x | x | n | x
CCn1c(N)nc2c1c(=O)n(C)c(=O)n2C | n | n | n | n | n | n | x
O=C(CCN1CCOCC1)Nc1cc(C(=O)Nc2ccc(Cl)cc2)ccc1N1CC2CC(C1)c1cccc(=O)n1C2 (stereo not given) | x | n | n | x | x | n | x
COc1cc(SC)ccc1C(=O)NCCCn1ccnc1 | x | n | n | x | x | n | x
Cc1cc(C)c(NC(=O)CN2C(=O)CC(C)S(=O)(=O)c3ccccc32)c(C)c1 (stereo not given) | x | n | n | x | x | n | x
O=C(Nc1nnc(-c2ccc(F)cc2)o1)c1ccc(S(=O)(=O)N2CCOCC2)cc1 | x | n | n | x | x | 40 | n
CCOC(=O)c1nn(-c2ccccc2)cc1O | n | n | n | x | n | n | x
SMILES | Ba/F3 V617F tox | KLF5 inhibitor | aSyn UTR inh | APP transl inh | BaF3 tox | IEC-6 cytotox | IEC-6 cytotox cf
COc1cc(/C=N/Nc2nc(C)nc3c2cnn3-c2ccccc2)ccc1O | 46 | n | n | 50 | 51 | 32 | n
COc1cc(/C=C2\N=C(c3ccccc3)NNC2=O)cc(OC)c1OC | 72 | n | n | x | 79 | 59 | 53
O=C(CC1(O)C(=O)N(CCc2ccccc2)c2ccccc21)c1ccccn1 (stereo not given) | n | n | n | n | n | n | x
Clc1ccc2c(c1)C=Nc1c(NCc3ccccc3)ncnc1O2 | n | n | n | n | n | n | x
O=c1cc(-c2ccccc2)[nH]c2cc(Cl)ccc12 | 80 | n | 104 | 95 | 46 | 57 | 58
O=C(NC1CCCCC1)N1CCC(n2c(=O)[nH]c3ccccc32)CC1 | x | x | n | n | x | x | x
ClC(Cl)(Cl)c1nc2ccccc2n2nncc12 | x | n | n | x | x | 82 | 31
Cc1c(Cl)cccc1NS(=O)(=O)c1ccc(-c2ccc(=O)[nH]n2)o1 | x | n | n | x | x | n | x
COc1cccc(-n2c(-c3ccc4[nH]c(C)c(C)c4c3)n[nH]c2=S)c1 | n | n | n | n | n | 48 | 46
COc1ccc(-n2cc(-c3ccc(C)cc3)[n+]3c2SCC3)cc1 | 94 | n | n | n | 71 | 27 | n
C/C(=N\NC(=O)c1cc(C)nc2ccccc12)c1cccs1 | n | n | n | x | n | 29 | n
Cc1ccc(-c2nc3cc(NC(=O)C(C)C)ccc3o2)cc1C | n | n | n | n | n | n | x
